Measured values from PubChem BioAssay (Tox21).
“And” between values parts separate entries of the source, which are not always exact repeats. Equal entries are not always repeated. Records with an inconclusive call do not appear. A call without a number means that no potency is given here. The source holds several records for some structures; these can differ, active in one and inactive in another. The source made the active and inactive calls. Unless noted, calls come from the whole dose curve; as a rule, active = well fitted curve in the direction sought with a large enough effect in the repeat runs; inconclusive = weak or mixed curves; inactive = no such curve, though single readings can be large; an effect the other way counts as inactive or inconclusive.

How the values were obtained:
[1] = qHTS assay to identify small molecule antagonists of the retinoid acid receptor (RAR) signaling pathway - cell viability counter screen (AID 1159551); conditions: C3RL4 cells viability, ATP luminescence (CellTiter-Glo), 6 h; series mostly up to 92.4 µM; note: nearly all actives have a fitted effect of over 35% in size
Method in brief: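 Measured by luminescent ATP detection, viability reflects C3RL4 cells treated 6 h at 37 C with test chemicals in the presence of 1 uM (final) retinol.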

[2] = qHTS assay to identify small molecule antagonists of the estrogen related receptor (ERR) signaling pathway from Tox21 library - cell viability counter screen (AID 1224834); conditions: ERR reporter cells viability, CellTiter-Fluor, 17.5 h; series mostly up to 92.4 µM; note: nearly all actives have a fitted effect of over 30% in size; note: potency is the fitted concentration of half-maximal effect
Method in brief: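 Seeded ERR cells were rested 6 h at 37 C/5% CO2 before compounds, positive and negative controls or DMSO were added. Incubation continued for 17.5 h, and viability was then quantified by CellTiter-Fluor fluorescence.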

[3] = biological target: Luciferin 4-monooxygenase (Photinus pyralis) (UniProt P08659); assay: qHTS assay to identify small molecule inhibitors of firefly luciferase (AID 1224835); note: nearly all actives have a fitted effect of over 25% in size; conditions: purified P. pyralis luciferase, luminescence inhibition; series mostly up to 115 µM
Method in brief: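 Quantitative HTS format; KM concentrations of both substrates. Purified P. pyralis FLuc activity quantified from luminescence images.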

[4] = qHTS assay to identify small molecule agonists of the constitutive androstane receptor (CAR) signaling pathway - cell viability counter screen (AID 1224836); conditions: HepG2-CYP2B6-hCAR viability, CellTiter-Fluor, 23 h, PK11195 added to every well; series mostly up to 92.4 µM; note: nearly all actives have a fitted effect of over 45% in size; note: potency is the fitted concentration of half-maximal effect
Method in brief: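 Counter screen multiplexed with the CAR reporter readout: HepG2 cells co-transfected with hCAR and the CYP2B6-2.2kb construct receive a 15-concentration compound series and 0.75 uM PK11195 (final), then CellTiter-Fluor fluorescence is read after 23 h.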

[5] = qHTS assay to identify small molecule antagonists of the constitutive androstane receptor (CAR) signaling pathway - cell viability counter screen (AID 1224837); conditions: HepG2-CYP2B6-hCAR viability, CellTiter-Fluor, 23 h, co-treated with 50 nM CITCO; series mostly up to 92.4 µM; note: nearly all actives have a fitted effect of over 45% in size; note: potency is the fitted concentration of half-maximal effect
Method in brief: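 To flag cytotoxic false antagonists, HepG2 hCAR/CYP2B6-2.2kb cells were treated 23 hr with 15-concentration compound series and 50 nM CITCO at 37 C/5% CO2; CellTiter-Fluor fluorescence was the measured end point.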

[6] = biological target: Nuclear receptor subfamily 1 group I member 3 (Homo sapiens) (UniProt Q14994); assay: qHTS assay to identify small molecule antagonists of the constitutive androstane receptor (CAR) signaling pathway (AID 1224838); conditions: HepG2-CYP2B6-hCAR luciferase, CITCO-stimulated, 24 h; series mostly up to 92.4 µM;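 note: HepG2 cells stably expressing hCAR with CYP2B6 luciferase reporter stimulated by CITCO; nearly all actives have a fitted effect of over 40% in size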; note: potency is the fitted concentration of half-maximal effect
Method in brief: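 Human hepatoma HepG2 cells expressing hCAR and a CYP2B6 promoter (2.2 kb) luciferase construct; compound titration (15 points) with 50 nM CITCO final, 24 h at 37 C/5% CO2; luminescence via ONE-Glo after 30 min at room temperature.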

[7] = biological target: Nuclear receptor subfamily 1 group I member 3 (Homo sapiens) (UniProt Q14994); assay: qHTS assay to identify small molecule agonists of the constitutive androstane receptor (CAR) signaling pathway (AID 1224839); conditions: HepG2 hCAR CYP2B6-luciferase, agonist mode, 24 h; series mostly up to 92.4 µM; note: nearly all actives have a fitted effect of over 15% in size; note: potency is the fitted concentration of half-maximal effect
Method in brief: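 A 15-concentration quantitative screen uses HepG2 cells co-transfected stably with human CAR and CYP2B6-2.2kb reporter. Treatment lasts 24 h with 0.75 uM PK11195 final present; ONE-Glo luminescence is the signal.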

[8] = qHTS assay to identify small molecule antagonists of the estrogen related receptor signaling pathway with the pleiotropic PPARgamma coactivator (PGC) from Tox21 10K library - cell viability counter screen (AID 1224840; active = well fitted cell-killing curve with a large enough effect in the repeat runs, not every such curve was filed as active; note: nearly all actives have a fitted effect of over 40% in size; note: potency is the fitted concentration of half-maximal effect); conditions: PGC/ERR reporter cells viability, CellTiter-Fluor, 17.5 h; series mostly up to 92.4 µM
Method in brief: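 Seeded PGC/ERR cells (2,000/well, 6 h, 37 C/5% CO2) get compound by pin tool; 17.5 h incubation at 37 C; CellTiter-Fluor added, 30 min, fluorescence measured.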

[9] = biological target: Thyrotropin receptor (Homo sapiens) (UniProt P16473); assay: qHTS assay to identify small molecule agonists of the thyroid stimulating hormone receptor (TSHR) signaling pathway (AID 1224843; calls by dose curve; note: nearly all actives have a fitted effect of over 45% in size); conditions: TSHR-HEK293 cells, cAMP HTRF, agonist mode, 30 min; series mostly up to 92.4 µM
Method in brief: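 Compounds are titrated over 15 concentrations, in triplicate, onto TSHR-HEK293 cells seeded at 800/well. Plates sit 30 min at room temperature before cAMP-d2 and anti-cAMP cryptate are added; signal is read after a further hour.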

[10] = qHTS assay to identify small molecule antagonists of the retinoic acid receptor (RAR) signaling pathway (AID 1159552; note: nearly all actives have a fitted effect of over 50% in size; note: potency is the fitted concentration of half-maximal effect); conditions: C3RL4 RARE luciferase reporter, retinol-stimulated, 6 h; series mostly up to 92.4 µM
Method in brief: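 Quantitative HTS in C3RL4 RARE-luciferase reporter cells. Compounds were added with 1 uM (final) retinol; luminescence was read after 6 hr.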

[11] = qHTS assay to identify small molecule agonists of the retinoic acid receptor (RAR) signaling pathway (AID 1159553); conditions: C3RL4 RARE luciferase reporter, agonist, 6 h; activation: at 73.3 µM (top of the series) unless noted
Method in brief: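 6 hr compound exposure (DMSO vehicle) of overnight-plated C3RL4 RARE-luc cells at 37 C; luminescence quantified after 30 min RT with luciferase reagent.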

[12] = qHTS assay to identify small molecule antagonists of the estrogen related receptor (ERR) signaling pathway - cell viability counter screen (AID 1224818); conditions: ERR reporter cell line viability counter screen; series mostly up to 46.1 µM
Method in brief: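 Compounds dissolved in DMSO were applied to ERR cells seeded at 2,000 per well 6 h earlier. Cell viability followed 17.5 h later via 30-min CellTiter-Fluor fluorescence.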

[13] = qHTS assay to identify small molecule antagonists of the estrogen related receptor signaling pathway with the pleiotropic PPARgamma coactivator (PGC) cell viability counter screen (AID 1224822); conditions: ERR/PGC reporter cell line viability counter screen; series mostly up to 46.1 µM
Method in brief: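 Counter screen for cell viability: PGC/ERR cells, 6 h pre-incubation after plating, 17.5 h compound exposure at 37 C, fluorescence from CellTiter-Fluor after 30 min.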

[14] = qHTS assay to identify small molecule antagonists of the estrogen related receptor signaling pathway with the pleiotropic PPARgamma coactivator (PGC) from Tox21 10K library (AID 1224841; call rule not given here; note: actives are mostly falling curves and most rising ones were filed inactive; nearly all actives have a fitted effect of over 50% in size; note: potency is the fitted concentration of half-maximal effect); conditions: PGC/ERR reporter cell line, ONE-Glo luciferase, 18 h; series mostly up to 92.4 µM
Method in brief: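 Test chemicals dissolved in DMSO were applied to pre-incubated (6 h) PGC/ERR cells at 2,000 cells/well for an 18 h, 37 C treatment; reporter luminescence was then read using One-Glo.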

[15] = qHTS assay to identify small molecule agonists of the estrogen related receptor signaling pathway with the pleiotropic PPARgamma coactivator (PGC) from Tox21 10K library (AID 1224842); conditions: PGC/ERR reporter cell line, luciferase ONE-Glo, 18 h; series mostly up to 92.4 µM; note: nearly all actives have a fitted effect of over 15% in size
Method in brief: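 PGC/ERR reporter cells (NTP line) were seeded 2,000 per well, rested 6 h at 37 C/5% CO2, then pin-dosed with compounds in DMSO for 18 h at 37 C; luciferase read by One-Glo luminescence after 30 min at room temperature.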

Chain of Nuclear receptor subfamily 1 group I member 3 (Homo sapiens) (Q14994 whole entry, looked up): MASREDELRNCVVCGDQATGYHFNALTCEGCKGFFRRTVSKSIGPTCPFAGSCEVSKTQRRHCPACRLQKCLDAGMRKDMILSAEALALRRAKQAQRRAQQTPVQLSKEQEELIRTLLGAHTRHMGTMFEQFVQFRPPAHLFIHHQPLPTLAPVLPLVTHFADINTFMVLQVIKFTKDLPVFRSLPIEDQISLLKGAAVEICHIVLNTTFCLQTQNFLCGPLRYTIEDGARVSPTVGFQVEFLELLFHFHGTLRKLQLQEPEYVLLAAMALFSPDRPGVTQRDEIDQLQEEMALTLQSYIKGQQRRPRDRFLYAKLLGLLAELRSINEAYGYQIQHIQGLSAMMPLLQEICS
Chain of Thyrotropin receptor (Homo sapiens) (P16473 whole entry, looked up): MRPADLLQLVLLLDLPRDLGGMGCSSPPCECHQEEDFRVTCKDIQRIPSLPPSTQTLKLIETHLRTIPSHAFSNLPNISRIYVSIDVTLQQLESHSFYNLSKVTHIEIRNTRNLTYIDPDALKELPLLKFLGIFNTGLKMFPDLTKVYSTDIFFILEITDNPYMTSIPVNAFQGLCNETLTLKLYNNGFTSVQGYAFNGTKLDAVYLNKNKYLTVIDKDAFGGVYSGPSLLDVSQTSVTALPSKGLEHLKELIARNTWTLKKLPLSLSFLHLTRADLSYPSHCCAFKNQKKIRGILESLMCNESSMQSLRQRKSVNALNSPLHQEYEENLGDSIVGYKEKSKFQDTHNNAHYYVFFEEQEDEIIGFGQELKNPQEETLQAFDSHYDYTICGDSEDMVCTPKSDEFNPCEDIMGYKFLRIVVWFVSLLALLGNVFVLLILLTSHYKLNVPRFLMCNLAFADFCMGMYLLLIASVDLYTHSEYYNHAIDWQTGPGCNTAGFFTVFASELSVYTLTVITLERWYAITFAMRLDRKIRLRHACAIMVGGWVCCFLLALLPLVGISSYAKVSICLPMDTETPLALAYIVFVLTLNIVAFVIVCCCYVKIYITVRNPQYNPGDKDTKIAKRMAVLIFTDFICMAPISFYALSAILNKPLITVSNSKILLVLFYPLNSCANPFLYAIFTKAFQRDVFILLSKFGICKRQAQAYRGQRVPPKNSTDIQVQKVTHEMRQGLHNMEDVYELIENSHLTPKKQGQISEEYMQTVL
Chain of Luciferin 4-monooxygenase (Photinus pyralis) (P08659 whole entry, looked up): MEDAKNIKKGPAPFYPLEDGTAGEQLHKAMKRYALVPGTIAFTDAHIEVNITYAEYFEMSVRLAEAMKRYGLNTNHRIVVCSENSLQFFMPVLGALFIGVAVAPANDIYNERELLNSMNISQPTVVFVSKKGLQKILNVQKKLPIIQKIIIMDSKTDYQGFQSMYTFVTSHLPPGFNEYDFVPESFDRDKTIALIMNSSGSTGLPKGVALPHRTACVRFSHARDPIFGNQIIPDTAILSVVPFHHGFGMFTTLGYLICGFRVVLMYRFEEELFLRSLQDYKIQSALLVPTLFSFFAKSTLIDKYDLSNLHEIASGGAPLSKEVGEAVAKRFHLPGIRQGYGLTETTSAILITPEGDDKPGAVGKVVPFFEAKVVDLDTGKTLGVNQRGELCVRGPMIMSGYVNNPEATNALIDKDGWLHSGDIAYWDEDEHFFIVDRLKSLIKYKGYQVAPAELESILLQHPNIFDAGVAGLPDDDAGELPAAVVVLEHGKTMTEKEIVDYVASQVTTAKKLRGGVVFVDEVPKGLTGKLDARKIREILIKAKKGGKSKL

Compound | Potency [1] | Potency [2] | Potency [3] | Potency [4] | Potency [5] | Potency [6] | Potency [7] | Potency [8] | Potency [9] | Potency [10] | Potency [11] | outcome [12] | outcome [13] | Potency [14] | Potency [15] | viability change, negative = cytotoxic [2] | viability change, negative = cytotoxic [8]
[Na+] | inactive | inactive | inactive | inactive | inactive | inactive | inactive | inactive |  |  |  |  |  |  |  |  | 
COC(=O)c1ccc(C)cc1 | inactive | inactive |  | inactive | inactive | inactive | inactive | inactive | inactive |  |  |  |  |  |  |  | 
Nc1cc(Cl)c(N)c(Cl)c1 | inactive | inactive | inactive | inactive | inactive | inactive | inactive | inactive | inactive | inactive |  |  |  |  |  |  | 
C=CN1CCCC1=O | inactive | inactive |  | inactive | inactive | inactive | inactive | inactive |  |  |  |  |  |  |  |  | 
CC/C=C\C/C=C\C/C=C\CCCCCCCC(=O)O | inactive | inactive |  | inactive | inactive | inactive | inactive | inactive | inactive | inactive | inactive |  |  |  |  |  | 
CN(Cc1cnc2nc(N)nc(N)c2n1)c1ccc(C(=O)N[C@@H](CCC(=O)O)C(=O)O)cc1 | inactive |  | inactive | inactive | inactive | 48.6 nM (active) and 75 nM (active) | inactive | inactive | inactive | inactive |  | inactive | inactive |  |  |  | 
C=C1C[C@H]2[C@@H]3C=C(C)C4=CC(=O)CC[C@]4(C)[C@H]3CC[C@]2(C)[C@@]1(OC(C)=O)C(C)=O | inactive |  |  | inactive | inactive | inactive | inactive | inactive |  | inactive | inactive |  |  | 31.3 µM (active) | inactive |  | 
CCCN1C=CN(C)C1 | inactive | inactive |  | inactive | inactive | inactive | inactive | inactive | inactive |  |  |  |  |  |  |  | 
CCC(Cc1c(I)cc(I)c(N)c1I)C(=O)O (centres undefined) | inactive | inactive | inactive | inactive | inactive | inactive | 47 µM (active) | inactive | inactive | inactive | inactive |  |  |  |  |  | 
CN(C)C | inactive | inactive |  | inactive | inactive | inactive | inactive | inactive |  |  |  |  |  |  |  |  | 
O=[Se](O)O | inactive |  |  | 43.3 µM (active) | 48.6 µM (active) | 61.2 µM (active) and 3.3 µM (active) | inactive | 30.7 µM (active) | inactive | inactive | inactive |  |  |  |  | -9.9% [at 19 µM] (inactive) | -29.3% [at 19 µM] (inactive)
CCCCCCCCCCC(CO)CCCCCCCC (centres undefined) | inactive | inactive | inactive | inactive | inactive | inactive | inactive | inactive | inactive |  |  |  |  |  |  |  | 
Cc1ccc(S(=O)(=O)O)cc1C | inactive | inactive |  | inactive | inactive | inactive | inactive | inactive | inactive | inactive | inactive |  |  |  |  |  | 
ClC/C=C/CCl | inactive | inactive |  | inactive | inactive | inactive | inactive | inactive | inactive | inactive |  |  |  | inactive | inactive |  | 
Cc1ccc(N)c([N+](=O)[O-])c1 | inactive | inactive |  | inactive | inactive | inactive | inactive | inactive | inactive | inactive |  |  |  |  |  |  | 
Nc1ccc(N)c(Cl)c1 | inactive | 61 µM (active) and 54.5 µM (active) | inactive | inactive | inactive | inactive |  |  |  | inactive |  |  |  |  |  |  | 
Cc1ccc([N+](=O)[O-])c(C)c1 | inactive | 17.2 µM (active) and inactive |  |  |  | 8.63 µM (active) and inactive | inactive | 21.7 µM (active) and inactive | inactive | 6.11 µM (active) and inactive |  |  |  | 61.1 µM (active) and inactive | inactive |  | 
Cc1ccc(/C(=C\CN2CCCC2)c2ccccn2)cc1 | inactive | inactive |  | inactive | inactive |  |  | inactive | inactive |  |  | inactive | inactive |  |  |  | 
